# Experimental data: paper PMC7862700, “An all-to-all approach to the identification of sequence-specific readers for epigenetic DNA modifications on cytosine”
# What was measured:
# Assay in all cases: DAPPL (digital affinity profiling via proximity ligation, sequencing); 10 mM Tris-HCl pH 7.5, 50 mM NaCl, 1 mM DTT, 4% glycerol, room temperature, 30 min; GST-TFs on glutathione beads, 16-mer random dsDNA library, 0.1% formaldehyde crosslink after washing; high values mean tight binding
# [1] = target: SPI1 (Homo sapiens, UniProt P17947 1-270); conditions: protein: recombinant; tags: N-terminal GST; dsDNA, one strand shown
# How it was run: (§1)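 Binding signal is defined as a hexamer's read frequency for one factor over its frequency for the tag-only sample. To obtain reads, GST-fused human transcription factors were expressed in yeast, captured on glutathione beads, barcoded with DNA and pooled with that sample. Pools met 200 nmole of a 16-mer random double-stranded DNA library in Tris/NaCl/DTT/glycerol buffer for 30 min at room temperature before washing, 0.1% formaldehyde crosslinking, proximity ligation (BsaI/T4 ligase, 1 h, 37 °C), PCR and Illumina NextSeq500 sequencing.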
# [2] = target: T1, FEV (Homo sapiens, UniProt Q99581 1-238); conditions: protein: recombinant; tags: N-terminal GST; dsDNA, one strand shown
# T1 sequence: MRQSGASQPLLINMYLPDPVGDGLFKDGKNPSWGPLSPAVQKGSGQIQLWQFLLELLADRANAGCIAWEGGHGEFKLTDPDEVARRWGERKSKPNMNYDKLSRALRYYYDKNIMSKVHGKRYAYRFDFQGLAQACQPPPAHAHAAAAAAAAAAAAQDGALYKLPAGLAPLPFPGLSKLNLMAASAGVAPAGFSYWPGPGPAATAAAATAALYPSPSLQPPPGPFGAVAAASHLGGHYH
# How it was run: as §1
# [3] = target: T2, ELF5 (Homo sapiens, UniProt Q9UKW6-2 1-255); conditions: protein: recombinant; tags: N-terminal GST; dsDNA, one strand shown
# T2 sequence: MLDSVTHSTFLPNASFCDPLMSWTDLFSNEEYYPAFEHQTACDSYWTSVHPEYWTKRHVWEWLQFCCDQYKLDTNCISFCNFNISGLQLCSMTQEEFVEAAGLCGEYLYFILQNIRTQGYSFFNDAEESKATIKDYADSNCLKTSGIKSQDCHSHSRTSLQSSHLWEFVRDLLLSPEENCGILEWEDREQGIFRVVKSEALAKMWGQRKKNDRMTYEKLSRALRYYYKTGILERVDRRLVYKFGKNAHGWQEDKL
# How it was run: as §1
# [4] = target: T3, SPDEF (Homo sapiens, UniProt O95238 1-335); conditions: protein: recombinant; tags: N-terminal GST; dsDNA, one strand shown
# T3 sequence: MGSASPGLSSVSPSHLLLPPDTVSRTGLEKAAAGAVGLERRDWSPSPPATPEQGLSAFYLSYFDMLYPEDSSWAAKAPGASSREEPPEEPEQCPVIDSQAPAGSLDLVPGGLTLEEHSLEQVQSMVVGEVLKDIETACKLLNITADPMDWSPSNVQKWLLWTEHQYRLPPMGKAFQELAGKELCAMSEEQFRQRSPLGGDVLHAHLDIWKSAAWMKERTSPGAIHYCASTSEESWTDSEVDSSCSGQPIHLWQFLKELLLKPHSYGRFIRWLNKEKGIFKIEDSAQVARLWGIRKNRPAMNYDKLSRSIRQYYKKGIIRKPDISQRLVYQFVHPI
# How it was run: as §1
# [5] = target: HSF1 (Homo sapiens, UniProt Q00613 1-529); conditions: protein: recombinant; tags: N-terminal GST; chain copies: 3; dsDNA, one strand shown
# HSF1, sequence (Q00613 whole entry): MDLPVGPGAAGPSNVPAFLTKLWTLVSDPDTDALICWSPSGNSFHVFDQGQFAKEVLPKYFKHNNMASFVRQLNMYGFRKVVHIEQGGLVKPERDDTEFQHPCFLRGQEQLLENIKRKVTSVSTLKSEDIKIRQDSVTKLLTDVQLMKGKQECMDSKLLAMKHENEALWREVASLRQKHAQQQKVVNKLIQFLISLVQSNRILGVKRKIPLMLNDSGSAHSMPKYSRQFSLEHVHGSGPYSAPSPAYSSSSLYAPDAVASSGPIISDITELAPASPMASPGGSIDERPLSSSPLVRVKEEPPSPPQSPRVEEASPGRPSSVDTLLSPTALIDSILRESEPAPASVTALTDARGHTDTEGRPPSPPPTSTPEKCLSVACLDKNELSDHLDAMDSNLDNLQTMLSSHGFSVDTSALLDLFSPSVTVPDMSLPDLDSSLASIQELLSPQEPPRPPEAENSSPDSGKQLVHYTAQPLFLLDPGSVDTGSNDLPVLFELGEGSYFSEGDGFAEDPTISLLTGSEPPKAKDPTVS
# How it was run: as §1
# [6] = target: CRX (Homo sapiens, UniProt O43186 1-299); conditions: protein: recombinant; tags: N-terminal GST; dsDNA, one strand shown
# CRX, sequence (O43186 whole entry): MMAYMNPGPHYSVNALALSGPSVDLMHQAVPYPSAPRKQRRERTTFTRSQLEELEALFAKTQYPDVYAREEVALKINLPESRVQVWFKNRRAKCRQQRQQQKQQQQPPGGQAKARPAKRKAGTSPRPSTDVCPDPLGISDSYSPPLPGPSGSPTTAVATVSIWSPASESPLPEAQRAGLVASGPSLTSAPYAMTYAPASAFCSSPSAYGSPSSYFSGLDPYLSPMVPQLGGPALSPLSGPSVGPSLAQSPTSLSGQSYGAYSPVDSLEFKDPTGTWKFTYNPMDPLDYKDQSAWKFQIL
# How it was run: as §1
sequence,measurement,setting,value
GGTAAC,binding signal,[1],"1.02 fold enrichment (6-mer frequency, TF over GST control)"
same,binding signal,[2],"1.05 fold enrichment (6-mer frequency, TF over GST control)"
same,binding signal,[3],"1.02 fold enrichment (6-mer frequency, TF over GST control)"
TGGTTG,binding signal,[1],"1.06 fold enrichment (6-mer frequency, TF over GST control)"
same,binding signal,[3],"1 fold enrichment (6-mer frequency, TF over GST control)"
GATGGG,binding signal,[4],"1.08 fold enrichment (6-mer frequency, TF over GST control)"
CTCGGG,binding signal,[5],"1.04 fold enrichment (6-mer frequency, TF over GST control)"
TCAGAT,binding signal,[1],"1.08 fold enrichment (6-mer frequency, TF over GST control)"
same,binding signal,[5],"1.21 fold enrichment (6-mer frequency, TF over GST control)"
same,binding signal,[6],"1.45 fold enrichment (6-mer frequency, TF over GST control)"
same,binding signal,[4],"1.07 fold enrichment (6-mer frequency, TF over GST control)"
same,binding signal,[3],"1 fold enrichment (6-mer frequency, TF over GST control)"
CGCTAA,binding signal,[5],"1.09 fold enrichment (6-mer frequency, TF over GST control)"
same,binding signal,[6],"1.34 fold enrichment (6-mer frequency, TF over GST control)"
CATTGC,binding signal,[1],"1.05 fold enrichment (6-mer frequency, TF over GST control)"
same,binding signal,[2],"1.04 fold enrichment (6-mer frequency, TF over GST control)"
TTGGAT,binding signal,[2],"1 fold enrichment (6-mer frequency, TF over GST control)"
same,binding signal,[5],"1.21 fold enrichment (6-mer frequency, TF over GST control)"
same,binding signal,[6],"1.39 fold enrichment (6-mer frequency, TF over GST control)"
same,binding signal,[4],"1.13 fold enrichment (6-mer frequency, TF over GST control)"
CGCAAC,binding signal,[2],"1.07 fold enrichment (6-mer frequency, TF over GST control)"
same,binding signal,[4],"1.03 fold enrichment (6-mer frequency, TF over GST control)"
same,binding signal,[3],"1.01 fold enrichment (6-mer frequency, TF over GST control)"
TTGGAA,binding signal,[5],"1.32 fold enrichment (6-mer frequency, TF over GST control)"
same,binding signal,[6],"1.07 fold enrichment (6-mer frequency, TF over GST control)"
AGAAAC,binding signal,[5],"1.78 fold enrichment (6-mer frequency, TF over GST control)"
ATGGGG,binding signal,[1],"1.11 fold enrichment (6-mer frequency, TF over GST control)"
same,binding signal,[2],"1.05 fold enrichment (6-mer frequency, TF over GST control)"
same,binding signal,[6],"1.03 fold enrichment (6-mer frequency, TF over GST control)"
same,binding signal,[3],"1.1 fold enrichment (6-mer frequency, TF over GST control)"
CGTTGC,binding signal,[2],"1.11 fold enrichment (6-mer frequency, TF over GST control)"
same,binding signal,[4],"1.18 fold enrichment (6-mer frequency, TF over GST control)"
same,binding signal,[3],"1.03 fold enrichment (6-mer frequency, TF over GST control)"
CGCGAT,binding signal,[1],"1.09 fold enrichment (6-mer frequency, TF over GST control)"
same,binding signal,[5],"1.23 fold enrichment (6-mer frequency, TF over GST control)"
same,binding signal,[6],"1.1 fold enrichment (6-mer frequency, TF over GST control)"
same,binding signal,[4],"1.05 fold enrichment (6-mer frequency, TF over GST control)"
same,binding signal,[3],"1.04 fold enrichment (6-mer frequency, TF over GST control)"
GCCGCT,binding signal,[1],"1.12 fold enrichment (6-mer frequency, TF over GST control)"
same,binding signal,[2],"1.05 fold enrichment (6-mer frequency, TF over GST control)"
same,binding signal,[6],"1.02 fold enrichment (6-mer frequency, TF over GST control)"
same,binding signal,[3],"1.03 fold enrichment (6-mer frequency, TF over GST control)"
GCACCT,binding signal,[1],"1.05 fold enrichment (6-mer frequency, TF over GST control)"
same,binding signal,[2],"1.04 fold enrichment (6-mer frequency, TF over GST control)"
same,binding signal,[4],"1.09 fold enrichment (6-mer frequency, TF over GST control)"
TAGGTA,binding signal,[2],"1 fold enrichment (6-mer frequency, TF over GST control)"
same,binding signal,[5],"1.03 fold enrichment (6-mer frequency, TF over GST control)"
same,binding signal,[6],"1.22 fold enrichment (6-mer frequency, TF over GST control)"
same,binding signal,[4],"1.02 fold enrichment (6-mer frequency, TF over GST control)"
TAAGTC,binding signal,[5],"1.21 fold enrichment (6-mer frequency, TF over GST control)"
same,binding signal,[6],"1.79 fold enrichment (6-mer frequency, TF over GST control)"
same,binding signal,[4],"1.01 fold enrichment (6-mer frequency, TF over GST control)"
ACCCCT,binding signal,[1],"1.1 fold enrichment (6-mer frequency, TF over GST control)"
same,binding signal,[2],"1.08 fold enrichment (6-mer frequency, TF over GST control)"
same,binding signal,[4],"1.16 fold enrichment (6-mer frequency, TF over GST control)"
same,binding signal,[3],"1 fold enrichment (6-mer frequency, TF over GST control)"
TCGCGT,binding signal,[1],"1 fold enrichment (6-mer frequency, TF over GST control)"
same,binding signal,[5],"1.04 fold enrichment (6-mer frequency, TF over GST control)"
TCAGCT,binding signal,[1],"1.04 fold enrichment (6-mer frequency, TF over GST control)"
same,binding signal,[5],"1.07 fold enrichment (6-mer frequency, TF over GST control)"
same,binding signal,[6],"1.39 fold enrichment (6-mer frequency, TF over GST control)"
GTTTGC,binding signal,[1],"1.03 fold enrichment (6-mer frequency, TF over GST control)"
same,binding signal,[3],"1.07 fold enrichment (6-mer frequency, TF over GST control)"
GCTGCA,binding signal,[1],"1 fold enrichment (6-mer frequency, TF over GST control)"
same,binding signal,[2],"1.01 fold enrichment (6-mer frequency, TF over GST control)"
CACCTA,binding signal,[1],"1.03 fold enrichment (6-mer frequency, TF over GST control)"
GATTAA,binding signal,[2],"1.02 fold enrichment (6-mer frequency, TF over GST control)"
same,binding signal,[5],"2.83 fold enrichment (6-mer frequency, TF over GST control)"
same,binding signal,[6],"4.96 fold enrichment (6-mer frequency, TF over GST control)"
same,binding signal,[4],"1.08 fold enrichment (6-mer frequency, TF over GST control)"
GGTTCT,binding signal,[5],"1.54 fold enrichment (6-mer frequency, TF over GST control)"
same,binding signal,[4],"1.01 fold enrichment (6-mer frequency, TF over GST control)"
same,binding signal,[3],"1.01 fold enrichment (6-mer frequency, TF over GST control)"
TAGTTG,binding signal,[6],"1.03 fold enrichment (6-mer frequency, TF over GST control)"
GTCACG,binding signal,[1],"1.05 fold enrichment (6-mer frequency, TF over GST control)"
same,binding signal,[4],"1.02 fold enrichment (6-mer frequency, TF over GST control)"
CGCCAT,binding signal,[1],"1.08 fold enrichment (6-mer frequency, TF over GST control)"
same,binding signal,[3],"1.03 fold enrichment (6-mer frequency, TF over GST control)"
TTGACG,binding signal,[1],"1.04 fold enrichment (6-mer frequency, TF over GST control)"
same,binding signal,[2],"1.1 fold enrichment (6-mer frequency, TF over GST control)"
same,binding signal,[6],"1.01 fold enrichment (6-mer frequency, TF over GST control)"
same,binding signal,[3],"1.07 fold enrichment (6-mer frequency, TF over GST control)"
AGTTTT,binding signal,[3],"1.01 fold enrichment (6-mer frequency, TF over GST control)"
CGGCCC,binding signal,[2],"1 fold enrichment (6-mer frequency, TF over GST control)"
GTGGCA,binding signal,[1],"1.04 fold enrichment (6-mer frequency, TF over GST control)"
same,binding signal,[2],"1.09 fold enrichment (6-mer frequency, TF over GST control)"
